Measurements published in PubChem BioAssay AID1345083 (National Center for Advancing Translational Sciences (NCATS), 2018).
Among all 94,000 compounds or so, about 6,200 (6.6%) were called active. Roughly 31% stayed inconclusive and do not appear here. This is one part of a sample in which actives are shown more often than they occur. A number with no mark means an inactive call. Calls come from the whole dose curve; as a rule, active = well fitted inhibition curve with a large enough effect; inconclusive = small, poorly fitted or top-dose-only effect; inactive = flat fitted curve, though single readings scatter.

Assay: Cytotoxic Profiling in HEK 293 Cell Line of Diverse Libraries Using Quantitative High-Throughput Screening; note: nearly all actives have a fitted effect of over 60% in size
Details: HEK 293 viability, ATP luminescence (CellTiter-Glo), 48-72 h; series mostly up to 115 µM; activity change, negative = cytotoxicity: at the top concentration
Description: Cell-based phenotypic screening is a commonly used approach to discover biological pathways, novel drug targets, chemical probes and high-quality hit-to-lead molecules. Many hits identified from high-throughput screening campaign are ruled out through a series of follow-up potency, selectivity/specificity, and cytotoxicity assays. Prioritization of molecules with little or no cytotoxicity for a more in-depth downstream evaluation influence the future direction of projects, so cytotoxicity profiling of the screening libraries at early stage is essential for increasing the likelihood of candidate success. In this study, we analyzed results from a cell-based cytotoxicity screening campaign, comprising nearly 10,000 compounds in NCATS annotated libraries, and over 100,000 compounds in a diversity library, evaluated in four normal cell lines (HEK 293, NIH 3T3, CRL-7250 and HaCat) and a cancer cell line (KB 3-1, a HeLa subline) with overall screening outcomes, hit rates, pan-activity and selectivity. For the annotated library, we also examined the primary targets and mechanistic pathways regularly associated with cell death. To our knowledge, this is the first study to use high-throughput screening to profile large libraries for cytotoxicity assessment in both normal and cancer cell lines. In summary, the results generated here constitutes a valuable resource for the scientific community and provides insight on identifying cytotoxic compounds with particular mechanisms of action, and prioritizing compounds with suitable cytotoxicity profile for further evaluation.
HEK 293 cells were seeded into white 1536-well plates using a Multidrop Combi peristaltic dispenser (ThermoFisher, Waltham, MA) at a density of 250 cells/well in 5 uL of medium respectively. A pintool (Kalypsys) was used to transfer 23 nL of compound solution to the 1536-well assay plates. After 48 or 72 hr incubation at 37 degree Celsius, 5% CO2 and 95% humidity, 2.5 uL of CellTiter-Glo (Promega) was dispensed into each well using a dispenser (Aspect Automation, St. Paul, MN) with solenoid valves (Lee Valves, Westbrook CT). Plates were left at room temperature for 10 min before imaging the ATP-coupled luminescence using a ViewLux microplate imager (PerkinElmer, Waltham, MA).
% is set by controls: 0 for no effect and ±100 for the full control effect; potency is the fitted concentration of half-maximal effect.

SMILES | Potency | activity change, negative = cytotoxicity | outcome
O=C1CCCCC(CNC(=O)c2ccncc2)N1 (configuration not stated) |  |  | inactive
O=C(CCC1CCCC1)N1CCC2(CC1)CC(O)CCO2 (configuration not stated) |  | 2.16% | 
CCNC(=O)O[C@@H]1CO[C@H]2[C@@H]1OC[C@@H]2NC(=S)Nc1cccc2ccccc12 | 70.8 µM (active) |  | 
COc1ccc(OC)c(S(=O)(=O)N2CCC(CC(=O)NCc3ccccc3)C2)c1 (configuration not stated) |  | -14.4% | 
O=C(Nc1ccccc1)N1CCN2C(=O)N(Cc3ccc(F)cc3)C[C@H]2C1 |  | -21.7% [at 172 µM] | 
Cc1cccc(-c2cc(C3CCN(S(=O)(=O)c4cccc(C#N)c4)CC3)[nH]n2)c1 | 25.1 µM (active) |  | 
O=C(C1CCOC1)N1CCC(N(Cc2ccccc2)C2CCOCC2)CC1 (configuration not stated) | 89.1 µM (active) |  | 
C[C@H]1[C@@H]2[C@@H](O)C([C@H](C)C(=O)NCCN3CCOCC3)CC[C@@]2(C)CC[C@@H]1NC(=O)c1ccccc1 (some centres not stated) |  | -4.94% | 
COC(=O)N1CCC2(CC1)C(=NC1CCCC1)NC(=O)N2c1cc(F)cc(F)c1 |  | -4.97% | 
Clc1ccc(-c2nnc3n2CCN(Cc2cccnc2)C3)cc1 |  |  | inactive
O=C(Cc1cccn1-c1ccccc1)N1CCOCC1 |  | 8.81% | 
CCN1c2cc(C(=O)NCc3ccccc3C(F)(F)F)ccc2C(=O)N2CCCCCC21 (configuration not stated) | 39.8 µM (active) |  | 
COc1cccc(C(=O)N2CCN(c3nccc(Nc4ccccc4OC)n3)CC2)c1 |  |  | inactive
N#Cc1cccc(C(=O)Nc2ccc([C@H]3OCC(=O)N(Cc4ccccc4)[C@@H]3CO)cc2)c1 |  | -23.9% | 
CN1CCCCCCN(C(=O)Nc2ccccc2)CCC1=O |  | -17.9% | 
CCn1ccc(C(=O)N2C[C@@H](F)C[C@H]2C(=O)N2CCCCC2)n1 |  | 5.92% | 
CCN1C(=O)Cc2cc(C(=O)NCc3cc(OC)ccc3OC)ccc21 |  | -17.2% | 
Cc1cc(=O)n(CC(=O)Nc2cccc(Cl)c2C)c(N2CCc3ccccc3C2)n1 |  | 1.27% | 
CCn1ncc(N2CCC(NC(=O)C(C)c3ccccc3)CC2)cc1=O (configuration not stated) |  | -2.7% | 
Cc1nn(-c2ccc(C(C)C)cc2)c(C)c1[C@@H]1C=C[C@@H](NC(=O)Nc2ccccc2)C1 | 39.8 µM (active) |  | 
C[C@@H](NC(=O)C1=C[C@@H](NC(=O)CC2(CC(=O)O)CCCC2)[C@@H](O)[C@H](O)C1)C(N)=O |  |  | inactive [at 172 µM]
COCCn1ccc2cc(C(=O)Nc3ccc4c(c3)C(=O)N3CCC[C@H]3C(=O)N4)ccc21 |  | 2.52% | 
O=C(c1ccc(N2CC3CC(C2)[C@H]2CCCC(=O)N2C3)nc1)N1CCCCC1 (some centres not stated) |  | -4.66% | 
CC(C)(C)CC(=O)Nc1ccc2c(N3CCOCC3)ncnc2c1 |  | -29.9% | 
O=C(NCc1ccncc1)C1CC(=O)N(c2n[nH]c3cccc(F)c23)C1 (configuration not stated) |  | -11% | 
CN(Cc1cccc2ccccc12)C1CCc2ccccc21 (configuration not stated) |  | 1.89% [at 172 µM] | 

SMILES | Potency | activity change, negative = cytotoxicity | outcome
O=C(c1ccccc1F)N1CCC2(CC1)C(=O)Nc1ccccc12 |  | -0.773% | 
CN1CCN(C(=O)CC2=C3CCCCC3NC2=O)CC1 (configuration not stated) |  | -0.271% | 
CCc1cc(=O)n(CC(=O)Nc2cc(OC)cc(OC)c2)c(N2CCOCC2)n1 |  | 2.24% | 
COc1ccc(CN2CCC3(COc4ncccc4[S+](=O)([O-])N3)C2)cc1 (configuration not stated) |  | -6.89% | 
CN1CCC(C(=O)N2CC(F)(F)C[C@H]2c2nc(C3CC3)no2)CC1 |  | 1.09% | 
CCOc1ccc2c(n1)CCN(C(=O)Nc1ccc(OC)cc1C)C2 |  | -5.05% | 
CC1(c2cccnc2)N(Cc2ccccc2)C(=O)OC12CCN(C(=O)c1cccc(Cl)c1)CC2 (configuration not stated) |  | -18% | 
O=C(O)[C@@H]1CN(C(=O)CCCn2cncn2)C[C@H]1c1ccc2c(c1)OCO2 |  | 2.24% | 
Cc1noc(C)c1[S+](=O)([O-])N1CCC(C(=O)N2CCC(c3nc4ccncc4[nH]3)C2)CC1 (configuration not stated) |  | -0.958% | 
COc1ccccc1NC(=O)C1c2ccccc2C(=O)N(CC(C)C)C12CCCC2 (configuration not stated) | 70.8 µM (active) |  | 
COCCC(=O)N1C[C@@H](COC)[C@H](c2nc(C)no2)C1 |  | -16.4% | 
CN(C)c1cccc(-c2cnc(Nc3ccc(N4CCOCC4)cc3)c3c2CCO3)c1 | 22.4 µM (active) |  | 
CS(=O)(=O)N1CCC(C2CCN(C(=O)Cc3cccs3)C2)CC1 (configuration not stated) |  | -7.95% | 
CCOCCOC1CCN(C(=O)Nc2cccc(F)c2)CC1 |  | -1.97% | 
CCC(C(=O)NCCn1ccn2nc(-c3ccc(F)cc3)cc2c1=O)c1ccccc1 (configuration not stated) | 20 µM (active) |  | 
c1coc(-c2ccnc3nc(C4CC4)nn23)c1 |  | -5.45% | 
O=c1n(CCN2CCN([S+](=O)([O-])c3ccccc3)CC2)nc2n1CCCC2 |  | -11.1% | 
O=C(NC1CC1)[C@@H]1C[C@H](Oc2ccccc2)CN1C(=O)CN1CCCCCC1 |  | -5% | 
Cc1ccc(CC(=O)N2CCC(Cc3nc(-c4cnccn4)no3)CC2)cc1 |  | -11% | 
COc1ccc(OC)c(NC(=O)c2cc3n(n2)CC(c2ccc(Cl)cc2)OC3)c1 (configuration not stated) |  | 3.27% | 
COC(=O)[C@H](Cc1ccc(OC)cc1)NC(=O)[C@H]1CN(S(=O)(=O)c2ccccc2)CCN1C(C)=O |  | -2.68% | 
Cn1cc(CN2CCOC[C@H]2c2ncc(-c3cccc(F)c3)[nH]2)c2ccccc21 | 35.5 µM (active) |  | 
COc1ccc2[nH]c3c(c2c1)CCNC31CCN(C(=O)Cn2ccnc2)CC1 |  | -3.22% | 
COc1c(F)cccc1CN1CCOc2cc([S+](=O)([O-])N(C)C)ccc2C1 | 79.4 µM (active) |  | 
O=C(O)c1ccc2c(c1)CC(=O)N2Cc1cccc(F)c1 |  | 4.64% | 
CN(C)c1ccc2ncc(Nc3ccccc3F)n2n1 | 112 µM (active) |  | 
